In the library only some 4.6% were active in any assay of this set; here they are far more common.
NLRP3 yeast inh: NALP3 inflammasome inhibitors in reconstituted yeast, primary screen, luminescence, uHTS; Yeast reconstituted NLRP3/ASC/caspase-1, beta-gal luminescence, 24 h; inhibition, % at 10 µM; actives 0.39% (n = 330,000);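 active means inhibition of 50% or more; inactive means inhibition below 50%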
SKKanGAS inh: S. pyogenes SKKanGAS growth inhibitors in kanamycin, primary screen, streptokinase expression inhibitor project, SKKanGAS strain, BacTiter-Glo luminescence; actives 1.3% (n = 300,000); 6 h; inhibition, % at 7.5 µM;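 active means mean replicate score, as percent of positive control median, at least 50; inconclusive means mean below 50 but one replicate at or above 50; inactive means mean and every replicate below 50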;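 further: strain carries kanamycin resistance gene driven by streptokinase promoter and grows in 40 µg/ml kanamycin; loss of luminescence reflects streptokinase promoter inhibition or plain growth inhibition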
tim10-1 inh: growth inhibitors of tim10-1 mutant yeast, primary screen, luminescence, uHTS; S. cerevisiae tim10-1 ts strain growth, BacTiter-Glo, 24 h; inhibition, % at 20 µM; actives 2.2% (n = 330,000); AID 463190, 2010;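 active means inhibition of at least 40%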;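 further: mutant grown at 25 °C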
TIM10 inh: growth inhibitors of isogenic TIM10 control yeast, primary screen, counter-screen for tim10-1 yeast inhibitor project, luminescence, uHTS; actives 1.4% (n = 330,000); S. cerevisiae TIM10 strain growth, BacTiter-Glo luminescence, 24 h; inhibition, % at 10 µM;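 active means inhibition of 40% or more at the single tested concentration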;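 further: wild-type TIM10 isogenic control strain grown at permissive 25 °C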
tim23-1 inh: growth inhibitors of tim23-1 mutant yeast, primary screen, luminescence, uHTS; actives 1.3% (n = 330,000); AID 463212, 2010; S. cerevisiae tim23-1 growth, BacTiter-Glo luminescence, 24 h; inhibition, % at 20 µM;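 active means growth inhibition of the mutant yeast at or above 50%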;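 further: temperature-sensitive mutant grown at 25 °C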
tim10-1 conf: growth inhibitors of tim10-1 mutant yeast, confirmation, single concentration, luminescence, S. cerevisiae. S. cerevisiae tim10-1 ts strain growth, BacTiter-Glo, 24 h. shares compounds with tim10-1 inh. actives 56% (n = 7,400). inhibition, % at 20 µM. AID 463213, 2010;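 active means inhibition of yeast growth at or above a set limit in either of two repeat tests at 20 µM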;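 further: tim10-1 mutant grown at permissive 25 °C to find synthetic lethal compounds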
Hits are given with their value; . = inactive; ? = inconclusive; / = not tested or not shown.

SMILES	NLRP3 yeast inh	SKKanGAS inh	tim10-1 inh	TIM10 inh	tim23-1 inh	tim10-1 conf
CN(/N=C/c1cc(Br)cc(Br)c1O)c1ccccc1	.	.	43	.	.	35
Nc1c(C(=O)NCc2ccc(F)cc2)c2nc3ccccc3nc2n1CCCN1CCOCC1	.	.	60.2	.	.	.
COc1cc(/C=N/N=C2/C(=O)Nc3ccccc32)cc(OC)c1O	.	.	44	.	.	52
NC(=S)N1OC[C@@H]2COc3ccc4ccccc4c3[C@@H]21	.	.	41	.	.	.
O=C(CCN1C(=O)/C(=C/c2cccs2)SC1=S)N1CCCCC1	.	.	42	.	.	.
Cc1c(C(=O)C(=O)N2CCCc3ccccc32)c2ccccc2n1C	.	.	43	.	.	.
Cc1csc(-c2coc3cc(O)cc(C)c3c2=O)n1	.	.	43	.	.	.
COc1ccccc1-n1c(SCC(=O)c2ccc(O)cc2O)nc2cc([N+](=O)[O-])ccc21	.	.	40.5	.	.	.
Cc1ccc(CNCc2cc(Cl)ccc2O)cc1	.	/	.	.	.	/
CSc1ncc(C(=O)Nc2ccc(Br)cn2)c(C)n1	.	.	.	.	.	/
CC1C2CC(C(CN(C)C)/C2=N/O)C1(C)C (configuration not stated)	.	.	44	.	.	.
CCCCN1C(=O)c2ccc(C(=O)Nc3ccccc3N3CCOCC3)cc2C1=O	.	.	43	.	.	.
CC(C)(C)c1ccc(C(=O)NC(=S)N2CCCCCC2)cc1	.	.	.	.	.	/
c1ccc(-c2cn3nc(-c4ccccc4)sc3n2)cc1	.	.	.	.	.	/
COc1ccccc1-c1cc(C(=O)N2CCN(c3ccccc3OC)CC2)no1	.	.	48	.	.	32
COc1ccc(-n2cnnc2SCC(=O)c2cc(C)n(Cc3cccs3)c2C)cc1	.	.	44	.	.	.
COCCNC(=S)N/N=C(\C)c1cccc(C(F)(F)F)c1	.	.	45.2	.	.	.
NC(=O)CC[C@H](NC(=O)c1ccc(F)cc1)C(=O)N1CCN(Cc2ccc3c(c2)OCO3)CC1	.	/	.	.	.	/
Cc1ccc(-c2nc3ccccn3c2NCc2ccc3c(c2)OCO3)cc1	.	.	47	.	.	.
COc1ccc(S(=O)(=O)N2CCCCCC2)cc1	.	.	.	.	.	/
O=C(Nc1ccccc1)C1(c2ccccc2)CC1(Cl)Cl (configuration not stated)	.	.	.	.	.	/
CC(C)c1ccc(NC(=O)c2cc(S(=O)(=O)NCC3COc4ccccc4O3)ccc2F)cc1 (configuration not stated)	.	69	43	.	.	43
COc1cccc(NC(=S)N/N=C2\CC3CCC2(C)C3(C)C)c1 (configuration not stated)	.	.	41	.	.	31
Cc1nnc(Sc2nc3ccccc3o2)c2ccccc12	.	.	.	.	.	/
COC(=O)c1ccc(NC(=O)CN2CCN(S(=O)(=O)c3ccc(Br)cc3)CC2)cc1	.	.	46	.	.	36
SMILES	NLRP3 yeast inh	SKKanGAS inh	tim10-1 inh	TIM10 inh	tim23-1 inh	tim10-1 conf
O=C(NCCCCc1ccccc1)c1ccccc1Cl	.	.	.	.	.	/
Cc1cc(C)c(N=Cc2c(O)n(-c3nccs3)c(=O)c3ccccc23)c(C)c1	.	.	41	.	.	32
O=C(Nc1ccc(C(=O)N2CCN(c3ccccn3)CC2)cc1)c1ccc(Br)o1	.	.	46	.	.	.
Cc1ccc(C(=O)N2CCCC(N3CCN(c4cccc(C(F)(F)F)c4)CC3)C2)s1 (configuration not stated)	.	.	42	.	.	.
O=C1C2C3C=CC(C3)C2C(=O)N1c1ccccc1 (configuration not stated)	.	.	.	.	.	/
CC(=O)Oc1ccc(/C=N/NS(=O)(=O)c2ccccc2)cc1	.	?	44	.	.	44
CCC1(c2ccccc2)NC(=O)N(CC(=O)NCCN2C(=O)S/C(=C\c3cccnc3)C2=O)C1=O (configuration not stated)	.	.	.	.	.	/
CC1CC(C)CN(S(=O)(=O)c2cc3c(cc2Cl)NC(=O)CO3)C1 (configuration not stated)	.	.	.	.	.	/
Cc1ccc2[nH]c3c(=O)n4c(nc3c2c1)SCC4	.	.	45	.	.	.
NCCNC(=O)Cn1c(=O)c2c3c(sc2n(Cc2ccccc2)c1=O)CCCC3	.	.	.	.	.	/
COc1cc(C(=O)NC(=S)Nc2ccc(Cl)cn2)cc(OC)c1OC	.	.	42	.	.	.
COc1ccc(CNC(=O)C[C@H]2C[C@H](C(=O)N3CCOCC3)[C@@]3(CCC4CCCC4)c4[nH]c5cc(CCC(=O)N(C)C)ccc5c4CCN3C2=O)cc1OC	/	/	.	.	.	/
Cc1c(CCOC(=O)c2ccc(Cl)cc2Cl)sc[n+]1CC(=O)c1ccc(Br)cc1	.	/	.	.	.	/
Cc1n[nH]c(C)c1CCCCOc1ccccc1	.	.	.	.	.	/
COCCCN(C(=O)CCOc1ccccc1C)c1c(N)n(Cc2ccccc2)c(=O)[nH]c1=O	.	.	.	.	.	/
COc1ccc(NC(=O)CSc2nc3c(sc4ccccc43)c(=O)n2CCCN2CCCC2)cc1	.	.	.	.	.	/
COc1ccc2oc(C(=O)NNC(=O)c3ccc(F)cc3)c(C)c2c1	.	.	.	.	.	/
Cc1[nH]n(-c2ccc(Cl)c(Cl)c2)c(=O)c1CCO	.	.	43.1	.	.	.
O=C(Cn1nc(C(=O)O)c2ccccc2c1=O)Nc1cc(C(F)(F)F)ccc1-n1cncn1	.	/	.	.	.	/
COc1ccc(NC(=O)c2sc3ncn(CC(=O)N4CCN(c5ccccn5)CC4)c(=O)c3c2C)c(OC)c1	.	.	.	.	.	/
Cc1cc(C)c(S(=O)(=O)NCC2CCC(C(=O)NCc3ccccn3)CC2)c(C)c1 (configuration not stated)	.	.	.	.	.	/
O=C(Nc1nc2c(Cl)ccc(Cl)c2s1)C1CC1	.	.	.	.	.	/
Cc1c([N+](=O)[O-])c(C(=O)Sc2ccc(Br)cc2)nn1C	.	.	47	.	.	46
Cc1nc([N+](=O)[O-])cn1CC(O)c1ccc(F)cc1 (configuration not stated)	.	.	.	.	.	/
CCOC(=O)c1ccc(NC(=O)CC2OCCN(CC)C2=O)cc1 (configuration not stated)	.	.	50	.	.	62

From PubChem BioAssay
